# Test results published in ChEMBL document CHEMBL1157539, “Thousands of chemical starting points for antimalarial lead identification” (Nature, 2010).
# Legend:
# Format in all cases: functional
# Plasmodium falciparum [1] = test: GSK_TCMDC: Inhibition of Plasmodium falciparum 3D7 in whole red blood cells, using parasite LDH activity as an index of growth. Test compounds present at 2uM
# Plasmodium falciparum [2] = test: GSK_TCMDC: Inhibition of Plasmodium falciparum Dd2 in whole red blood cells, using parasite LDH activity as an index of growth. Test compounds present at 2uM
# HepG2 = test: GSK_TCMDC: Percent inhibition of human HepG2 cell line. Test compounds present at 10uM.
SMILES,Inhibition (Plasmodium falciparum [1]) [%],Inhibition (Plasmodium falciparum [2]) [%],Inhibition (HepG2) [%]
COc1ccc2c(=NN=Cc3ccccc3Cl)cc(C)[nH]c2c1,100,99,5
CN(C)CCN(C)Cc1ccc(-c2cccc(-c3nc4ccccc4[nH]3)c2)cc1.O=C(O)C(F)(F)F,100,78,46
CCOC(=O)c1cc(C(=O)NCCCCN2CCC(c3cn(C)c4ccccc34)CC2)ccc1-c1ccc(C(F)(F)F)cc1,91,6,25
COCCn1c(C)cc(C(=O)CN2C(=O)NC(C)(c3ccc(C(C)(C)C)cc3)C2=O)c1C (stereo not drawn),97,96,7
CCNc1cc(C(=O)NC(Cc2ccccc2)C(O)CNC2CCSCC2)cc(N2CCCC2=O)c1 (stereo not drawn),99,98,0
Cl.Oc1ccc2[nH]c(-c3cccs3)nc2c1CN1CCC(N2CCCC2)CC1,100,13,6
Cc1nc(-c2cccc(Nc3ccnc4cc(-c5nccs5)ccc34)c2)no1.Cl,99,90,37
COCCCNC(=N)c1ccc(NC(=O)c2ccc(C(=O)Nc3ccc(C(=N)NCCCOC)cc3)cc2)cc1.Cl,100,99,33
Cc1ccc(/C=C/C(=O)NC2CCC(N3CCC(c4ccccc4C)CC3)CC2)cc1F (stereo not drawn),96,18,51
CCOc1cc(C(=O)N[C@@H](Cc2ccccc2)[C@H](O)CNCc2cc(OC)cc(OC)c2)cc(N2CCCC2=O)c1.Cl,94,63,0
O=C(NCCNc1noc(-c2sccc2Br)n1)c1ccc(Cl)cc1,93,1,0
Cn1c(N)c(N=O)c(=O)[nH]c1=O,97,82,58
O=C(Nc1cccc(F)c1)N1CCC(CN2CCOC(c3ccccc3)(c3ccccc3)C2)CC1,96,97,12
Cc1cc(N(C)C)nc(Nc2ccc(NC(=O)c3ccc(F)cc3)cc2)n1,100,21,8
O=S(=O)(Nc1cccc(CCN2CCCCC2CCN2CCCC2)c1)c1cccc2ccccc12 (stereo not drawn),97,6,23
O=C(c1ccc(-c2ccc(-c3nc4cc(F)ccc4[nH]3)cc2)cc1)N1CCCCC1CN1CCC(O)C1 (stereo not drawn),90,100,24
CCn1c(-c2nonc2N)nc2c(-c3cccc(NC(=O)Nc4cccc(Cl)c4)c3)ncc(OCCCN)c21.O=C(O)C(F)(F)F,91,78,9
CCc1c(CCNCCCCCCNCCc2ccc(Br)cc2)ccc(OC)c1OC.Cl,99,14,100
COc1nc2c(CCN3CC[C@H](NCc4cc(C#N)c5c(c4)OCCO5)[C@H](O)C3)ccnc2cc1F,95,41,18
COc1ccc(NC(=O)c2ccc(NC(=O)c3ccc(Cl)cc3)cc2)cc1N1CCN(C)CC1,98,40,23
CCCCCC(=O)NCC(NCCCNc1cc(=O)c2ccccc2[nH]1)c1cc(Br)cc(Br)c1 (stereo not drawn),96,66,0

SMILES,Inhibition (Plasmodium falciparum [1]) [%],Inhibition (Plasmodium falciparum [2]) [%],Inhibition (HepG2) [%]
Clc1ncnc2ncn(Cc3cccc(Br)c3)c12,91,56,0
NC1CCN(Cc2cccc(-c3csc(-c4nc5ccccc5[nH]4)c3)c2)C1.O=C(O)C(F)(F)F (stereo not drawn),99,10,10
CC(C)c1ccc(NC(=O)c2cccc(CN3CCCN(Cc4cccc(O)c4)CC3)c2)cc1.O=C(O)C(F)(F)F,97,33,25
[O-][S+]1c2ccccc2Sc2ccccc21,99,0,48
CCOc1cc2ncnc(Nc3ccc(OCc4ccccc4F)c(Cl)c3)c2cc1OCC.Cl,100,74,4
CCS(=O)(=O)Nc1ccc2[nH]cc(C3CCN(CCC4CCN(C(=O)/C=C/c5ccc(Cl)c(Cl)c5)CC4)CC3)c2c1,99,94,34
O=C(/C=C/c1ccc(C(F)(F)F)cc1)NCCCCCN1CCCN(C(=O)Nc2ccc(Cl)c(Cl)c2)CC1,100,17,89
O=C(CC1CCCCC1)NCC(NCCCNc1cc(=O)c2ccccc2[nH]1)c1cc(Br)cc(Br)c1 (stereo not drawn),95,52,8
Cc1cccc2nc(-c3cccc(-c4cccc(NC(=O)CCc5c[nH]cn5)c4)c3)[nH]c12,100,86,16
Cc1cccc(CN2CCN(c3ncc(C(=O)NC4CC4)cc3Cl)CC2)c1.O=C(O)C(F)(F)F,84,73,2
COc1ccc(NC(=O)[C@H](CC(C)C)Nc2cc(C)nc(Nc3ccccc3)n2)cc1.O=C(O)C(F)(F)F,100,92,25
CCc1nc2nc(C)cc(Nc3ccc(F)c(Cl)c3)n2n1,90,77,2
O=C(CCCCCNC(=O)c1ccc(O)c(-c2ccc(Cl)c(Cl)c2)c1)NCc1cccc(C(F)(F)F)c1,92,10,2
COc1cc2c(cc1C(F)(F)F)N(C(=O)Nc1cc(F)cc(-c3cccnn3)c1)CC2,90,34,21
O=C(NCCCCN1CCC(c2ccc3c(c2OCCCO)CCCC3)CC1)c1ccc(-c2ccc(C(F)(F)F)cc2)cc1,83,53,98
CCN1CCCC(CNC(=O)/C(=C/C=C/c2cc3cc(Cl)c(Cl)cc3[nH]2)OC)C1 (stereo not drawn),93,89,33
O=[N+]([O-])c1ccc2c(-c3ccccc3)c(-c3ccccc3)n(O)c2c1,97,11,8
O=C1C2C(c3ccc(Cl)c(Cl)c3)N3CC(OCc4ccccc4)CC3(C(=O)O)C2C(=O)N1c1ccc(Br)cc1 (stereo not drawn),100,86,14
Br.C=CCc1cc(C)ccc1OCCCON1C(N)=NC(N)=NC1(C)C,96,96,64
COc1cc(NCC(O)CNc2cc(OC)c3ccccc3n2)nc2ccccc12,100,93,42
Cc1cc(CNC(=O)c2ccc(-c3ccc(-c4nc5cc(C(F)(F)F)ccc5[nH]4)s3)cc2)on1,93,56,15

SMILES,Inhibition (Plasmodium falciparum [1]) [%],Inhibition (Plasmodium falciparum [2]) [%],Inhibition (HepG2) [%]
Clc1ccc(CNc2ccnc(NCc3ccc4c(c3)OCCCO4)n2)c(Cl)c1,94,20,50
CC1(C)C=C(c2ccncc2)c2cc(Cl)ccc2O1.Cl,97,22,0
COc1ccc2nc(N3CCN(C(=O)OC(C)(C)C)CC3)nc(NCCCc3ccccc3)c2c1,100,95,9
COc1ccc2nc(-c3ccccc3)cc(NCCCNc3cc(-c4ccccc4)nc4ccc(OC)cc34)c2c1.Cl,99,99,100
CCOc1cc(CC)ccc1C1CCN(CCCCNC(=O)c2ccc(NC(=O)c3ccc(C#N)cc3)cc2)CC1,91,50,55
CN(C(=O)Nc1ccc(C(F)(F)F)cc1)C1CCN(CCCCCNC(=O)/C=C/c2ccc(Cl)c(Cl)c2)CC1,100,38,57
COc1cc(Cc2cnc(N)nc2N)ccc1Oc1ccc(N)cc1,93,0,0
C=CCOc1ccc2ccccc2c1CNCCCCCCNCc1c(OCC=C)ccc2ccccc12.CS(=O)(=O)O,100,98,99
Clc1cc(Cl)c2cc(CNCCCNc3ccc4ccccc4n3)[nH]c2c1.O=C(O)C(F)(F)F,99,54,98
CS(=O)(=O)CCNCc1cccc(-c2cc3c(Nc4ccc(OCc5ccccc5)cc4)ncnc3cn2)c1.Cl,100,26,3
N#Cc1ccc(Cn2ccc3c4c(N)nc(N)nc4ccc32)cc1,92,95,64
CCN(CC)CCCOC(=O)c1ccc2c(c1)-c1ccc(C(=O)OCCCN(CC)CC)c3cccc-2c13.Cl,98,96,22
Cn1nccc1C(=O)NCCNCc1cccc(-c2ccc(-c3nc4cc(C(F)(F)F)ccc4[nH]3)cc2)c1.O=C(O)C(F)(F)F,100,98,51
COc1ccc2nccc(N/N=C/c3ccccc3[N+](=O)[O-])c2c1,100,100,67
CN1CCN(CC(=O)Nc2cccc(-c3cccc(-c4nc5cc(F)ccc5[nH]4)c3)c2)CC1,100,98,16
Cc1ccc(F)cc1S(=O)(=O)N1CCCCC(c2ccc(C(F)(F)F)cc2)=N1,82,75,8
Cc1cc(N[C@@H](Cc2ccccc2)C(=O)NCc2cccc(F)c2)nc(NCCc2ccc(F)cc2)n1.O=C(O)C(F)(F)F,99,69,0
CCN1CCC(N(CCCCCCc2ccc(C(F)(F)F)cc2)C(=O)Cn2c(CCc3cccc(F)c3F)cc(=O)c3ccccc32)CC1.O=C(O)C(O)C(O)C(=O)O,88,82,32
O=C(NC1CCCCC1)N(Cc1ccc(-c2ccc(CNCc3ccc4c(c3)OCO4)cc2)cc1)C1CCN(Cc2ccccc2)CC1.O=C(O)C(F)(F)F,100,72,28
